# FMDV antiviral = foot and mouth disease virus antiviral activity | Potency, µM (titrated, usually from 57.9 µM), for the others: at the highest dose activity change, negative = inhibition, usual class: inhibitors | FMDV antiviral cell-based qHTS | 410,000 tested, 1.2% active; calls by dose curve; tested in HEK293T cells; also: read-out not given here; potency is read from the fitted curve at half-maximal effect; % is scaled to controls: 0 for no effect and ±100 for the full control effect; nearly all actives have a fitted effect of over 45% in size
# LASV entry inh = inhibitors of Lassa virus binding or cell entry; Lassa virus pseudotype entry inhibition, cell reporter; Potency, µM (titrated, usually from 37.9 µM), for inactives: top-dose activity change, negative = inhibition, most hits filed as inhibitors; 300,000 tested, 1.2% active; calls by dose curve; tested in HEK293 cells; also: potency is read from the fitted curve at half-maximal effect; % is scaled to controls: 0 for no effect and ±100 for the full control effect; nearly all actives have a fitted effect of over 50% in size
# Marburg entry inh = blocks Marburg virus binding to or entry into cells | Marburg virus pseudotyped entry inhibition, cell reporter | 300,000 tested, 1.8% active | Potency, µM (top dose mostly 37.8 µM), for inactives: top-dose activity change, negative = inhibition, actives largely listed as inhibitors; calls by dose curve; tested in HEK293 cells; also: potency is read from the fitted curve at half-maximal effect; % is scaled to controls: 0 for no effect and ±100 for the full control effect
# HCV inhibitor = HCV inhibition; 340,000 tested, 3.4% active; Potency, µM (series often up to 41.8 µM), inactives show at the highest dose activity change, negative = inhibition, hits mostly inhibitors; Huh7.5.1 HCVcc-Cre infection, luciferase reporter, 44 h; AID 651820; active = well fitted inhibition curve with a large enough effect; inconclusive = small, poorly fitted or top-dose-only effect, or another doubt; inactive = no such curve, though single readings can be large or run the other way; also: potency is read from the fitted curve at half-maximal effect; % is scaled to controls: 0 for no effect and ±100 for the full control effect
#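 Luciferase read-out (15 sec integration) after a 15 min room-temperature substrate step quantifies HCVcc-Cre infection. Cells, 1,000 per well, had compound added 4 h post-plating, then virus at ~0.5 moi, and were cultured 44 h.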
# SARS PLP yeast = blocks SARS-CoV papain-like protease in a yeast assay; S. cerevisiae expressing SARS-CoV PLpro, growth rescue; Potency, µM (series often up to 32.9 µM), without a hit: at the top dose activity, positive = growth rescue, usual class: activators; 330,000 tested, 0.19% active; AID 485353; calls by dose curve; also: potency is read from the fitted curve at half-maximal effect; 0% is about no effect; nearly all actives have a fitted effect of over 55% in size
# HCMV inh = inhibitors of human cytomegalovirus. HFF cells, HCMV-luciferase reporter, 72 h; stronger effect = lower value. activity change, negative = inhibition, % at 57.5 µM. 410,000 tested, 4.5% active. AID 1259415; in the data active = activity change below about -60%; inconclusive = no clear call, values can overlap the other calls; inactive = above about -39%; also: % is scaled to controls: 0 for no effect and ±100 for the full control effect
#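 Compounds were evaluated in HFFs infected with an HCMV luciferase reporter virus (MOI 1 PFU/cell). Luciferase in lysates collected 72 h post infection served as the replication measure.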
# * = called active by the depositor; ? = inconclusive; · = no result shown; ! = a repeat was not active; [ ] = remark or other dose. Hits are enriched below; roughly 8% of the tested compounds scored in any of these assays.
SMILES,FMDV antiviral,LASV entry inh,Marburg entry inh,HCV inhibitor,SARS PLP yeast,HCMV inh
Cc1cc(C)cc(N2C(=O)NC(=O)/C(=C\c3cccn3-c3ccc(Cl)cc3)C2=O)c1,8.9µM*,?,?,21%,7%,-23
Cc1cccc(C(=O)NCC(=O)N2CCN(c3ccccn3)CC2)c1,11%,19%,?,35%,1%,-104*
COc1ccc(C(=O)N(c2ccc(OC)cc2)S(=O)(=O)c2ccc3c(c2)n(C)c(=O)n3C)cc1,4%,?,?,·,·,-9
Cc1ccc(NC(=O)c2c(Nc3ccccc3C)sc(C(=O)c3ccccc3)c2N)cc1,?,?,·,·,·,-30
COc1ccc(NC(=O)c2cc([N+](=O)[O-])ccc2N2CCCCC2)cc1OC,-24%,?,?,25µM*,-4%,-18
Cc1cc(C(=O)CSc2nnc(-c3ccco3)o2)c(C)n1C,19%,9%,-18%[46.1 µM],11µM*,-6%,-16
COc1ccc(OC)c(/C=N/NC2=NS(=O)(=O)c3ccccc32)c1,-9%,·,0%,14%,-1%,1
COC(=O)c1cc(CNC(=O)c2ccncc2)cc(NC(=O)c2ccccc2Cl)c1,-1%,·,·,·,·,·
O=C1CC(c2ccc(OCCCCCOc3ccc(C4CC(=O)NC4=O)cc3)cc2)C(=O)N1 (stereo unspecified),28µM*,?,?,?,-1%,-25
C[C@](N)(COP(=O)(O)O)C(=O)O,-26%,·,·,·,·,·
O=C(N/N=C/c1ccccc1)c1ccc(OCc2ccccc2)cc1,27%,·,·,-2%,-1%,30
CC(=O)C1C(=O)c2c(cccc2[N+](=O)[O-])C1=Nc1ccc(S(N)(=O)=O)cc1 (stereo unspecified),-28%,-2%,-17%,3%,0%,-10
CCC1C(=O)OC[C@@H]1Cc1cncn1C (stereo partly specified),·,·,-6%,·,·,·
CCC1CN(CCNC(=O)c2ccc(C#CC(C)(C)O)cc2)Cc2cc(OC)ccc2O1 (stereo unspecified),12%,·,·,·,·,·
COC(=O)CN1[C@@]2(C#N)CCCC[C@@H]2C[C@H]2CCCC[C@]21C#N,·,·,15%,·,·,·
CCCCN(C(=O)CCOc1ccc(OCC)cc1)c1c(N)n(Cc2ccccc2)c(=O)[nH]c1=O,-23%,·,·,·,·,-19
CCc1ccc(C(O)(CC(C)C)C(CN2CCOCC2)c2ccccc2)cc1 (stereo unspecified),?,·,·,?,-7%,-90*
C[C@H](CO)N1C[C@H](C)[C@@H](CN(C)C)Oc2c(NC(=O)C3CC3)cccc2C1=O,28%,·,·,3.2µM*,-2%,-22
CCCCNCc1cc(OCC)c(OCC)cc1Br,32%,-30%,?,?,-1%,-16
O=C1NC(=O)C(CSc2ccccc2)(c2ccccc2)N1 (stereo unspecified),-9%,-16%[46.1 µM],10%[46.1 µM],1%,·,-11
CCOc1ccccc1CNC(=O)c1ccc2c(c1)nc1n2CCCCC1,19%,5µM*,·,·,·,-68*
O=C1[C@H]2[C@@H]3[C@@H](O)[C@H](O)CC(=NOCc4ccccc4)[C@@H]3CC[C@H]2C(=O)N1C1CCCCC1,·,-8%[14.3 µM],-14%[14.2 µM],·,·,·
Cc1ccc(CN2CCN(C3CCNCC3)C(=O)C2=O)cc1,-3%,15%[46.1 µM],·,·,·,-3
CN(C)C=NC(=O)c1cc(C(=O)c2ccccc2Cl)c[nH]1,-10%,10%,3%[46.1 µM],0%,0%,10
CC(C)Cn1c(=O)c2sccc2n2c(CCCC(=O)N3CCC(N4CCCCC4)CC3)nnc12,25%,28%[46.1 µM],25%[46.1 µM],-7%,-5%,?
SMILES,FMDV antiviral,LASV entry inh,Marburg entry inh,HCV inhibitor,SARS PLP yeast,HCMV inh
Cc1cccc(Cc2nnc(CCC(=O)N(C)C3CCOC3)o2)c1 (stereo unspecified),17%,2%[46.1 µM],?,7%,1%,-70*
CCCCn1c(=S)[nH]c2ccc(N3CCOCC3)cc2c1=O,·,·,·,·,0%,·
Cc1ccc(C(=O)N/N=C/c2ccc(-c3cccc(C(F)(F)F)c3)o2)cn1,32µM*,?,?,?,-3%,?
Cc1cccc(C(=O)N(Cc2nc3ccccc3c(=O)[nH]2)C2CCCC2)c1,-25%,?,?,-18%,0%,23
COc1ccc(/C=C(\C#N)c2nc3ccccc3[nH]2)cc1O,8%,-4%[46.1 µM],?,?,1%,47
COc1cc(/C=N/NC(=O)c2nc(-c3ccccc3)n(-c3ccccc3)n2)ccc1O,-17%,-10%,36%,2%,-4%,-34
COc1ccccc1N1CCN(c2ccnc3cc(Cl)ccc23)CC1,-11%,?,?,?,-9%,-63*
C[C@@H](C(=O)NC1CCN(Cc2ccccc2)CC1)N1C(=O)N2CCc3c([nH]c4ccccc34)[C@@]2(C)C1=O,?,·,·,7.9µM*,-2%,-13
CCN(CC)S(=O)(=O)c1cccc(-c2nnc(SCc3nc4ccccc4s3)o2)c1,0%,?,?,7.1µM*,8%,-7
C[C@@H]1C[C@@H]2OC(=O)[C@]3(C)[C@H]2[C@@H](OC3(C)O)[C@]2(C)C(=O)C=C[C@H]12 (stereo partly specified),-28%,·,·,-4%,-1%,23
COc1ccccc1CNc1nc(NCCOc2ccccc2)c2sccc2n1,-3%,·,·,·,·,-39
COc1cccc(OCCNc2cc(N3CCCCC3)ccc2[N+](=O)[O-])c1,1%,?,?,?,5%,-28
CCOC(=O)c1ccc(NC(=S)N(CCCN2CCCC(C)C2)Cc2ccco2)cc1 (stereo unspecified),16%,?,?,10µM*,-6%,-29
COc1ccccc1N(C)S(=O)(=O)c1ccc(C(=O)Nc2ccc3nc(C)sc3c2)cc1,25µM*,?,?,?,-18%,-85*
CS(=O)(=O)N1CCN(c2ccc(NC(=S)NC(=O)c3ccccc3[N+](=O)[O-])cc2)CC1,?,?,-30%[46.1 µM],13µM*,-6%,-30
Cc1nc2ccccc2c(=O)n1CCc1ccccc1,-8%,·,·,0%,9%,63
O=C1NC(Cc2ccc(O)cc2)c2nc3ccc(F)cc3c(=O)n2-c2cc3ccccc3cc21 (stereo unspecified),?,·,·,·,·,-101*
Cc1nc2ccc(S(=O)(=O)N(C)CC(=O)Nc3ccc(C(C)C)cc3)cc2s1,-2%,0%[46.1 µM],-7%[46.1 µM],·,·,-60*
Fc1ccc(CN2CCN(c3ncnc4scc(-c5ccccc5)c34)CC2)cc1,?,·,·,?,-2%,-74*
COc1ccc(CCCC(=O)N/N=C/c2cccc(OC)c2O)cc1C,-20%,?,?,?,4%,-99*
